Source: PubChem (several laboratories)
Rows were chosen to be rich in hits. Some 0.5% of all compounds tested hit in one or more screens of this group.
AddAB inh – growth inhibition of E. coli expressing H. pylori AddAB, primary screen, AddAB inhibitor project, absorbance. inhibition, % at 11.9 µM. hit rate 0.29% among 330,000. AID 435030, 2010; in the data active = inhibition above about 12%;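 note: 0% = vehicle wells of infected cells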
phage Ecoli inh – growth loss of phage-infected E. coli, primary screen, RecBCD inhibitor project, absorbance, with phage, HTS; inhibition, % at 11.9 µM; hit rate 0.26% among 360,000; in the data active = inhibition above about 11%
Tat export inh – E. coli Tat export inhibitors, primary screen, MC4100, TorA-mCherry reporter, fluorescence, single point; AID 488895, 2010; inhibition, % at 10 µM; hit rate 0.036% among 340,000;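 active = mean replicate inhibition at least 50% and at least half of replicates individually reaching 50%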;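 note: exported cargo escapes ClpAP degradation while cytoplasmic cargo is degraded and loses fluorescence; 0% = median of neutral control wells and 100% = median of NaSCN control wells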
E coli growth-1 – E. coli growth inhibition, primary screen, OD600; Escherichia coli growth, 23 h; hits give low values; AID 1053175, 2014; OD600 absorbance (concentration not given with the values); hit rate 0.21% among 330,000;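 active = OD600 absorbance below the run mean of sample wells minus 3.6 SD, in any replicate, cut at about 0.56 in these data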
E coli growth-2 – E. coli V3065 growth inhibition, primary screen, counter-screen for AddAB inhibitor project, absorbance, OD600 | 18 h | inhibition, % at 11.9 µM | hit rate 0.27% among 330,000 | AID 449728, 2010;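 active = inhibition above the campaign's mean inhibition across all tested compounds plus 3 SD, cut at about 9.9% in these data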;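 note: uninfected addAB+ strain grown without phage in ampicillin broth; 0% = DMSO wells and 100% = ciprofloxacin 0.95 µg/ml wells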
RecBCD conf – growth loss of phage-infected RecBCD+ E. coli, confirmation, RecBCD inhibitor project, absorbance, E. coli V66, T4 gene 2 phage; shares compounds with phage Ecoli inh; hit rate 45% among 890; inhibition, % at 11.9 µM; E. coli V66 + T4 2- phage, growth OD;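 active = mean inhibition over triplicates exceeding the hit threshold derived in the original primary screen, cut at about 11% in these data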
Ecoli viability – E. coli viability inhibition, counter-screen for RecBCD inhibitor project, absorbance, high throughput | shares compounds with phage Ecoli inh | absorbance (OD) growth | inhibition, % at 11.9 µM | hit rate 29% among 890 | AID 651983, 2013; in the data active = inhibition above about 20%;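 note: E. coli strain V66 grown with compound alone and no phage infection; 0% = bacteria with DMSO vehicle only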
AddAB phage OD – growth loss of phage-infected AddAB-carrying E. coli, confirmation, counter-screen for RecBCD inhibitor project, absorbance, E. coli V3065, T4 phage. AID 651984, 2013. shares compounds with phage Ecoli inh. inhibition, % at 11.9 µM. hit rate 45% among 890. E. coli expressing H. pylori AddAB + T4 phage, OD growth; gene 2 mutant T4, recBCD-deleted host;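 active = mean inhibition above the solvent-only control wells' mean plus 3 SD, cut at about 22% in these data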;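 note: higher means less bacterial growth from phage killing when AddAB is blocked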
Numbers without * were called inactive.

O=[N+]([O-])c1ccc(NC(=S)NCCc2ccc(Cl)cc2)cc1 was read as AddAB inh 11, phage Ecoli inh 13*, Tat export inh -19, E coli growth-1 0.58, E coli growth-2 11*, RecBCD conf 3, Ecoli viability 5 and AddAB phage OD 9.
`Cc1ccc(S(=O)(=O)Nc2ccccc2C=Nc2nc3ccccc3n2C)cc1` gave E coli growth-1 0.62.
O=C(CSc1ccc(-c2cccnc2)nn1)c1ccc([N+](=O)[O-])cc1 was read as AddAB inh 1, phage Ecoli inh 3, Tat export inh -4, E coli growth-1 0.64 and E coli growth-2 0.
Screening CC1Cc2ccccc2N1C(=O)CCn1c(=O)oc2ccccc21 (stereo unspecified) returned AddAB inh -1, phage Ecoli inh 99*, Tat export inh 10, E coli growth-1 0.66, E coli growth-2 0, RecBCD conf -7, Ecoli viability -7 and AddAB phage OD -2.
C[n+]1c2n(c3ccccc31)N=C(c1ccccc1)CS2 was read as AddAB inh 1, phage Ecoli inh 2, Tat export inh 1, E coli growth-1 0.66 and E coli growth-2 0.
`O=S(=O)(NN=Cc1ccc2c(c1)OCCO2)c1ccc(Cl)cc1` gave E coli growth-1 0.72.
Screening O=C(c1cccc(C(F)(F)F)c1)N1CCc2c([nH]c3ccccc23)C1C(F)(F)F (stereo unspecified) returned AddAB inh 3, phage Ecoli inh 75*, Tat export inh 15, E coli growth-1 0.69, E coli growth-2 0, RecBCD conf 0, Ecoli viability -1 and AddAB phage OD 2.
For O=Cc1cc(N=Nc2ccccc2Cl)ccc1O the results were AddAB inh 7, phage Ecoli inh 12*, Tat export inh 0, E coli growth-1 0.68, E coli growth-2 7, RecBCD conf 5, Ecoli viability 7 and AddAB phage OD 1.
`O=C(Nc1cc([N+](=O)[O-])c2[nH]c(=O)c3ccccc3c2c1)C(F)(F)F` gave phage Ecoli inh 14*, Tat export inh 6, RecBCD conf 12*, Ecoli viability 15 and AddAB phage OD 96*.
Screening CC1OC(OCCC(=O)O)C(O)CC1O (stereo unspecified) returned E coli growth-1 0.65.
Screening Cc1ccc(NC(=O)NNC(=O)c2cc3ccccc3cc2O)c(C)c1 returned AddAB inh 11, phage Ecoli inh 12*, Tat export inh 2, E coli growth-1 0.7, E coli growth-2 10*, RecBCD conf 7, Ecoli viability 8 and AddAB phage OD 7.
c1ccc(CSc2ccc(-c3ccccn3)nn2)cc1 was read as AddAB inh 6, phage Ecoli inh 11*, Tat export inh -5, E coli growth-1 0.68, E coli growth-2 8, RecBCD conf 5, Ecoli viability 7 and AddAB phage OD 12.
For CCCCCC1CN(Cc2ccccc2)C(=O)C1CC(=O)NCc1ccccc1 (stereo unspecified) the results were E coli growth-1 0.67.
CCn1cc(C(=O)NCCC(=O)OC)c(=O)c2cc3c(cc21)OCO3 was read as AddAB inh 0, phage Ecoli inh 2, Tat export inh -1, E coli growth-1 0.68 and E coli growth-2 0.
CC(=O)Nc1ccc(C(=O)OCC(=O)c2ccc(F)cc2)cc1 was read as AddAB inh 2, phage Ecoli inh 5, Tat export inh 0, E coli growth-1 0.65 and E coli growth-2 1.
